In the supplement of paper PMC10849652:
The full data set covers some 7,900 targets. This sample favours those with a hit. About 0.6% of all pairs of compound and target were hits. Unmarked numbers belong to inactive results.

Legend:
Assay in all cases: log2 fold change, soluble protein after heating vs DMSO (PISA); higher = thermal stabilisation; K562 cells, 10 uM, 30 min; active = over 0.2 and 3.5 SD of the protein, either way, in both replicates (recomputed)
[1] = compound: CS(=O)(=O)c1ccc(-c2cnc(N)c(C(=O)Nc3ccccc3)n2)cc1
In short: (§1)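 Soluble protein was quantified by TMTpro 16plex LC-MS/MS after channel sums were equalised. It was obtained as the supernatant after 21,000xg for 90 min from pooled aliquots of K562 cells (2×10^6 cells/mL, 10 μM compound, 30 min) heated for 3 min across 48°C-58°C and extracted in PBS with 0.5% NP-40 at 4°C. Thermal stability values are relative to control samples and come from duplicates. They are given as log2 fold changes.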

[2] = compound: C[C@@H](Oc1cc(-c2cnn(C3CCNCC3)c2)cnc1N)c1c(Cl)ccc(F)c1Cl [crizotinib]
In short: as §1

[3] = compound: C[C@@H]1COCCN1C2=NC(=NC(=C2)C3(CC3)S(=O)(=O)C)C4=C5C=CNC5=CC=C4
In short: as §1

[4] = compound: C[C@H](C1=CC=C(C=C1)C(=O)NC2=C3C=CNC3=NC=C2)N
In short: as §1

[5] = compound: C[C@H](Nc1ncnc2nc[nH]c12)c1cc2cccc(Cl)c2c(=O)n1-c1ccccc1 [duvelisib]
In short: as §1

[6] = compound: Cc1cc(Nc2cc(CN3CCOCC3)c3nc(C)c(Cc4ccc(Cl)cc4F)n3n2)n[nH]1 [gandotinib]
In short: as §1

[7] = compound: Cc1cc(Nc2cc(N3CCN(C)CC3)nc(Sc3ccc(NC(=O)C4CC4)cc3)n2)n[nH]1 [tozasertib]
In short: as §1

[8] = compound: Cc1cc(SCc2sc(-c3ccc(C(F)(F)F)cc3)nc2C)ccc1OCC(=O)O
In short: as §1

[9] = compound: Cc1ccc(-n2nc(C(C)(C)C)cc2NC(=O)Nc2ccc(OCCN3CCOCC3)c3ccccc23)cc1 [doramapimod]
In short: as §1

[10] = compound: Cc1ccc(C(=O)N(CCCN)[C@@H](c2nc3cc(Cl)ccc3c(=O)n2Cc2ccccc2)C(C)C)cc1 [ispinesib]
In short: as §1

[11] = compound: Cc1ccc(NC(=O)c2ccc(CN3CC[C@H](N(C)C)C3)c(C(F)(F)F)c2)cc1Nc1nccc(-c2cncnc2)n1 [bafetinib]
In short: as §1

[12] = compound: Cc1cccc(CC(=O)N2CCc3c2ccc(-c2cn(C)c4ncnc(N)c24)c3F)n1
In short: as §1

[13] = compound: Cc1cn(-c2cc(NC(=O)c3ccc(C)c(Nc4nccc(-c5cccnc5)n4)c3)cc(C(F)(F)F)c2)cn1 [nilotinib]
In short: as §1

[14] = compound: Cc1nc(Nc2n[nH]c3c2CN(C(=O)N[C@H](CN(C)C)c2ccccc2)C3(C)C)c2sccc2n1
In short: as §1

[15] = compound: Cc1nc(Nc2ncc(C(=O)Nc3c(C)cccc3Cl)s2)cc(N2CCN(CCO)CC2)n1 [dasatinib]
In short: as §1

[16] = compound: Cc1ncc(-c2ccnc(Nc3ccc(S(C)(=O)=O)cc3)n2)n1C(C)C
In short: as §1

[17] = compound: Cn1cc(-c2ccc3c(c2)CCN3C(=O)Cc2cccc(C(F)(F)F)c2)c2c(N)ncnc21
In short: as §1

[18] = compound: Cn1cc(-c2ccc3nnc(C(F)(F)c4ccc5ncccc5c4)n3n2)cn1
In short: as §1

[19] = compound: Cn1cncc1[C@@](N)(c1ccc(Cl)cc1)c1ccc2c(c1)c(-c1cccc(Cl)c1)cc(=O)n2C [tipifarnib]
In short: as §1

[20] = compound: FC(F)(F)c1ccc(/C=C/c2nc(COc3ccc(CCCCn4ccnn4)cc3)co2)cc1 [mubritinib]
In short: as §1

Chain of UniProt Q8NEB9 (Q8NEB9 whole entry, looked up): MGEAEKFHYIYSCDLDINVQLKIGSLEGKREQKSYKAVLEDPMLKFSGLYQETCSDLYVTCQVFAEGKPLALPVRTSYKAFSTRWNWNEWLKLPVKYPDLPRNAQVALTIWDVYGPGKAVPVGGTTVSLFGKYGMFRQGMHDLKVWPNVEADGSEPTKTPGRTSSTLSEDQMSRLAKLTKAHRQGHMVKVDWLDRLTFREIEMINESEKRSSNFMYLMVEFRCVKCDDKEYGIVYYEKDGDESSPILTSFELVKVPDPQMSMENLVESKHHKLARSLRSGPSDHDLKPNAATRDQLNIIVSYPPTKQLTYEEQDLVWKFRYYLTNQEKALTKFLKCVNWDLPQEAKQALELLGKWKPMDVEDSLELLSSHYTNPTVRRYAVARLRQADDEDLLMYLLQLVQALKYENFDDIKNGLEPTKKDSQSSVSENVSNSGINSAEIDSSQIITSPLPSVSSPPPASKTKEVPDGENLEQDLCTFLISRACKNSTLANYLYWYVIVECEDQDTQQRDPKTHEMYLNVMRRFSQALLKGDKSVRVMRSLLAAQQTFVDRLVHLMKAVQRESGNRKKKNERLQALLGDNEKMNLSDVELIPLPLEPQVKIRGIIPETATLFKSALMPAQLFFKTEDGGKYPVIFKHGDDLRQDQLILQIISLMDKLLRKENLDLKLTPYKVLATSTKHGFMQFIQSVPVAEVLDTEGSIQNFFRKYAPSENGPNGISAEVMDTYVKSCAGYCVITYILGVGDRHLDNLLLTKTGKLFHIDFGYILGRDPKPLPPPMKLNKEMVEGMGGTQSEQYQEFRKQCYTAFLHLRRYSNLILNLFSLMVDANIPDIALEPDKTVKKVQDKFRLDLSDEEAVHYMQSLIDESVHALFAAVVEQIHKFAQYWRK
Chain of UniProt P11216 (P11216 whole entry, looked up): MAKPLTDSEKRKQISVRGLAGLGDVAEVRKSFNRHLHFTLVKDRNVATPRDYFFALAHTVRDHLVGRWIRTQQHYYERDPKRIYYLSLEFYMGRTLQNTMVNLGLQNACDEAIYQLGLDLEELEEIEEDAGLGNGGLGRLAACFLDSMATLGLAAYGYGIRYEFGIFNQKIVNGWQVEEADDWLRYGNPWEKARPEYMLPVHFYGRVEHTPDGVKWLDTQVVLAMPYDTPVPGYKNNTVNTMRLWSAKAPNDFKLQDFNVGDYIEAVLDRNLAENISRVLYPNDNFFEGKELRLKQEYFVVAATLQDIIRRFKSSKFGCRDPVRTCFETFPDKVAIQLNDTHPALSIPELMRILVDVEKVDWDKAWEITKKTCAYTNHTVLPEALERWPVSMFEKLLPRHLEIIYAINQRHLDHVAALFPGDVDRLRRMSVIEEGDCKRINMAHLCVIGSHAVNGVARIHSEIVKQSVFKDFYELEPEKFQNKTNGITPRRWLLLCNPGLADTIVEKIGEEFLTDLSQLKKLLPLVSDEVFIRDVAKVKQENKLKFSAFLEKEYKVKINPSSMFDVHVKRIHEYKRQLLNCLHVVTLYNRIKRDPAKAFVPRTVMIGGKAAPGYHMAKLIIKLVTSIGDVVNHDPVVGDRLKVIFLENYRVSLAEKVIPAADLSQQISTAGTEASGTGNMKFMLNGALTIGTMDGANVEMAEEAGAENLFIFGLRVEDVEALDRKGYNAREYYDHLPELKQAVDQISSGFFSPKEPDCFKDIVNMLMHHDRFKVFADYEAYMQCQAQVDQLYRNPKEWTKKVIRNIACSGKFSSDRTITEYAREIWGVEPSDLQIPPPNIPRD
Chain of UniProt P06737 (P06737 whole entry, looked up): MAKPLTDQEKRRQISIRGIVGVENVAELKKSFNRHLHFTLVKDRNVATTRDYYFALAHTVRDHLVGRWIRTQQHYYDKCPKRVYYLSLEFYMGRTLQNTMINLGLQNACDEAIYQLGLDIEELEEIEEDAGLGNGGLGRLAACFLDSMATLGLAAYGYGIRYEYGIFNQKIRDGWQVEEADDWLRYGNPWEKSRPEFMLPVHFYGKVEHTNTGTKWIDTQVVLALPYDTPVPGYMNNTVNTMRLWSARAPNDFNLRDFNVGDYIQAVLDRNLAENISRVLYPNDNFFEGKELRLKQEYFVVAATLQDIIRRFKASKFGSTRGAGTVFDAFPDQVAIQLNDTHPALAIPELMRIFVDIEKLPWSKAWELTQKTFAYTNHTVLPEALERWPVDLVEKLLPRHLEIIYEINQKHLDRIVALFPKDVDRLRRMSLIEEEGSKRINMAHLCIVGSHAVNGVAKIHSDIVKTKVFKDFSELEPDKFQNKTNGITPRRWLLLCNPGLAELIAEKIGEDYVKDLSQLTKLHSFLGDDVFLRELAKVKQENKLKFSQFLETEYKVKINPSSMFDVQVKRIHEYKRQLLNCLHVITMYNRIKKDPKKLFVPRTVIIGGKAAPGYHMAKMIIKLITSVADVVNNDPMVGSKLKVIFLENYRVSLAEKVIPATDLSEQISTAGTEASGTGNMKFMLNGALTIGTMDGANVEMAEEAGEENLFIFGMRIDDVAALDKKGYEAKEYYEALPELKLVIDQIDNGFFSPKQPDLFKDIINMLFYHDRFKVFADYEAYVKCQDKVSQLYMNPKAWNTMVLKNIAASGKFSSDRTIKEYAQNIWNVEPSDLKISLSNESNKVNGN
Chain of UniProt Q15004 (Q15004 whole entry, looked up): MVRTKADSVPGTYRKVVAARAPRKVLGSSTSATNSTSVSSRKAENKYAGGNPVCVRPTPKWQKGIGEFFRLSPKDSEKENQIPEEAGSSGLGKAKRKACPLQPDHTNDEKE
Chain of UniProt Q05209 (Q05209 whole entry, looked up): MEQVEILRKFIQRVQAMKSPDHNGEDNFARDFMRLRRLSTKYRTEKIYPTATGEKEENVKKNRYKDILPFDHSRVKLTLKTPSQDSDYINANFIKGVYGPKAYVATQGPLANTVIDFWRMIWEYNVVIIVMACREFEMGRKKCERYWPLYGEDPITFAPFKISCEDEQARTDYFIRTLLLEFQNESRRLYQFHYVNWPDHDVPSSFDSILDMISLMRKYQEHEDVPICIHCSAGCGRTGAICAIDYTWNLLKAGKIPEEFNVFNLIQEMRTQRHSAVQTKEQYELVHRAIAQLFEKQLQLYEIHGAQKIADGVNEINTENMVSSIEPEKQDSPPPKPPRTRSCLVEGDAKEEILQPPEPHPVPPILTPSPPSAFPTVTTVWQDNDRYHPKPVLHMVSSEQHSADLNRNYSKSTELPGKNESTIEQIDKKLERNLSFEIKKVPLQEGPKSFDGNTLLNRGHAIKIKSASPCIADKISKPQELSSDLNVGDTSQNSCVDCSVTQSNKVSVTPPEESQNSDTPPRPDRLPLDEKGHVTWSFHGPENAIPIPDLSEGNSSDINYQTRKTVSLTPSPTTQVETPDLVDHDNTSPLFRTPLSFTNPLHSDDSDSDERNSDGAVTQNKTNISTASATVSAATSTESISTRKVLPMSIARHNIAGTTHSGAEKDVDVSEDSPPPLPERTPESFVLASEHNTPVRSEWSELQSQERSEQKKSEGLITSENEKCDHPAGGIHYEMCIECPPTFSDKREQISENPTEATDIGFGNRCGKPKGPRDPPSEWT
Chain of UniProt Q96AD5 (Q96AD5 whole entry, looked up): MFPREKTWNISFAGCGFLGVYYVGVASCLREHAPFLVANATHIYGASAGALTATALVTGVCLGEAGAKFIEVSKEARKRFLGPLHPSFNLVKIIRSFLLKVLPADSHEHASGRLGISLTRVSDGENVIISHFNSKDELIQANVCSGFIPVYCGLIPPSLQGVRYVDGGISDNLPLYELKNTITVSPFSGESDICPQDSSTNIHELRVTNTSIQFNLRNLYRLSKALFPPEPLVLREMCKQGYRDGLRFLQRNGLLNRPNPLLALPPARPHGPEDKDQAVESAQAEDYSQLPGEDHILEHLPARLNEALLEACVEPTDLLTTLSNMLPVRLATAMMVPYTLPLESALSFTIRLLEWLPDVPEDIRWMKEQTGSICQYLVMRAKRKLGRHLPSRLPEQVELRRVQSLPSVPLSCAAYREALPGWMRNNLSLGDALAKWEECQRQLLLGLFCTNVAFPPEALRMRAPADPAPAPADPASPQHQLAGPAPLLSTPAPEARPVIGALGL
Chain of UniProt O15162 (O15162 whole entry, looked up): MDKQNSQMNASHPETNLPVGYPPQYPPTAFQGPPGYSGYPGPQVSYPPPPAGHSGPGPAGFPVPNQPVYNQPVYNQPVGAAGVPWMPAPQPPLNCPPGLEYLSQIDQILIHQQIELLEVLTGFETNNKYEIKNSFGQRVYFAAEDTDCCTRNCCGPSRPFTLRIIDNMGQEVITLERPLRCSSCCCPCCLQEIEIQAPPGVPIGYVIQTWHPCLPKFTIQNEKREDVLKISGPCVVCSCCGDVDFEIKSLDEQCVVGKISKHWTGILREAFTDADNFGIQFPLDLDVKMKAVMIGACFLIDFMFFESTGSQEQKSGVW
Chain of UniProt Q8WUK0 (Q8WUK0 whole entry, looked up): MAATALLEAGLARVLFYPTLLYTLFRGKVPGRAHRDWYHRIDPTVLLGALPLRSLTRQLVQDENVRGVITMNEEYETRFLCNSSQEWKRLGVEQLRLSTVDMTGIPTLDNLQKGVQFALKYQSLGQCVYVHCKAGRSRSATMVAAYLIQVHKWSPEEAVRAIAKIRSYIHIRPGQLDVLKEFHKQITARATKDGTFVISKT
Chain of UniProt O00628 (O00628 whole entry, looked up): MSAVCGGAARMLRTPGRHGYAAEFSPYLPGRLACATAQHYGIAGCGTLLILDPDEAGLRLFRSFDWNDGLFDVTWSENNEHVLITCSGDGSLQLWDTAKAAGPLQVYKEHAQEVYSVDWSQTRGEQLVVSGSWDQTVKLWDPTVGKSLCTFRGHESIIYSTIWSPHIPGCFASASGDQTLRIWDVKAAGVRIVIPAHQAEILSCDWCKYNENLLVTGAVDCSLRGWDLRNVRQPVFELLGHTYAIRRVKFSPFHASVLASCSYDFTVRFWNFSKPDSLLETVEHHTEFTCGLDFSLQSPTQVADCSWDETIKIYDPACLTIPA

Row | Target | log2 fold change [1] | log2 fold change [2] | log2 fold change [3] | log2 fold change [4] | log2 fold change [5] | log2 fold change [6] | log2 fold change [7] | log2 fold change [8] | log2 fold change [9] | log2 fold change [10] | log2 fold change [11] | log2 fold change [12] | log2 fold change [13] | log2 fold change [14] | log2 fold change [15] | log2 fold change [16] | log2 fold change [17] | log2 fold change [18] | log2 fold change [19] | log2 fold change [20]
1 | PYGB (UniProt P11216) | -0.305 (active) | -0.057 | 0.015 | 0.107 | 0.026 | -0.045 | -0.04 | -0.002 | -0.005 | 0.013 | -0.317 (active) | 0 | -0.358 (active) | 0.02 | -0.042 | -0.032 | 0.026 | -0.007 | 0.035 | 0.014
2 | RAB11FIP1 (UniProt Q6WKZ4) | -0.071 | -0.096 | -0.001 | -0.038 | 0.004 | -0.01 | 0.057 | -0.003 | 0.047 | -0.251 (active) | -0.042 | 0.12 | 0.049 | -0.198 | -0.037 | -0.172 | 0.008 | 0 | 0.003 | 0.003
3 | PEX7 (UniProt O00628) | -0.011 | -0.037 | 0.121 | 0.024 | 0.04 | -0.005 | -0.042 | 0.145 | 0.002 | -0.078 | 0.101 | -0.025 | -0.047 | 0.048 | -0.025 | -0.007 | 0.05 | 0.04 | 0.034 | 0.085
4 | PIK3C3 (UniProt Q8NEB9) | 0.147 | -0.037 | -0.125 | 0.06 | 0.258 (active) | 0.164 | 0.012 | -0.008 | 0.127 | -0.101 | 0.065 | -0.011 | 0.043 | -0.039 | -0.04 | 0.202 | -0.035 | -0.006 | 0.047 | 0.042
5 | PYGL (UniProt P06737) | -0.122 | 0.003 | 0.026 | -0.019 | 0.03 | 0.013 | -0.022 | -0.023 | 0.001 | 0.015 | -0.218 | 0.006 | -0.202 | 0.036 | -0.027 | -0.035 | 0.001 | -0.005 | 0.016 | 0.052
6 | PRKAR2A (UniProt P13861) | 0.046 | -0.038 | 0.089 | -0.159 | 0.069 | -0.02 | 0.04 | 0.023 | 0.03 | -0.056 | 0.029 | 0.007 | 0.139 | -0.606 (active) | -0.055 | -0.026 | 0.07 | 0.102 | 0.004 | 0.042
7 | PNPLA2 (UniProt Q96AD5) | 0.048 | -0.055 | 0.094 | 0.095 | 0.156 | -0.303 | -0.06 | -0.065 | 0.046 | -0.395 (active) | 0.084 | -0.334 | 0.049 | -0.112 | -0.113 | -0.118 | 0.056 | 0.049 | -0.026 | 0.113
8 | PLSCR1 (UniProt O15162) | 0.079 | 0.017 | 0.101 | -0.024 | 0.037 | -0.096 | -0.075 | -0.017 | 0.042 | -0.619 (active) | 0.011 | 0.002 | -0.004 | -0.022 | 0.052 | -0.032 | 0.024 | 0.048 | 0.036 | 0.148
9 | POLR2A (UniProt P24928) | 0.027 | 0.231 | 0.049 | 0.21 | 0.06 | 0.321 (active) | -0.026 | 0.023 | -0.009 | 0.006 | -0.019 | -0.014 | -0.039 | 0.24 | -0.066 | 0.511 (active) | 0 | -0.037 | 0.004 | 0.038
10 | POLR2D (UniProt O15514) | 0.006 | 0.192 | -0.08 | 0.038 | 0.065 | 0.158 | -0.012 | -0.068 | -0.024 | 0.017 | 0.009 | -0.076 | -0.028 | 0.122 | -0.013 | 0.202 | -0.036 | 0.034 | -0.01 | 0.052
11 | PTPN12 (UniProt Q05209) | 0.031 | -0.018 | -0.04 | 0.069 | -0.022 | -0.088 | 0.089 | 0.053 | -0.004 | -0.011 | -0.052 | 0.008 | -0.022 | -0.122 | -0.059 | 0.074 | -0.116 | -0.086 | -0.081 | 0.021
12 | PTPMT1 (UniProt Q8WUK0) | 0.086 | -0.546 (active) | 0.039 | -0.026 | 0.118 | -0.125 | -0.001 | 0.109 | -0.036 | -0.429 (active) | -0.16 | -0.003 | 0.069 | -0.013 | -0.138 | 0.029 | -0.056 | -0.132 | 0.026 | -0.006
13 | PTPN23 (UniProt Q9H3S7) | 0.014 | 0.057 | 0.018 | 0.027 | 0.116 | -0.072 | 0.148 | 0.13 | -0.002 | 0.018 | 0.028 | 0.053 | -0.07 | -0.096 | -0.199 | 0.059 | -0.016 | 0.02 | -0.069 | 0.034
14 | POLR2B (UniProt P30876) | 0.041 | 0.032 | 0.023 | 0.18 | 0.025 | 0.26 (active) | -0.014 | 0.03 | -0.014 | -0.048 | 0.024 | -0.005 | 0.079 | 0.054 | -0.055 | 0.324 (active) | -0.054 | -0.006 | -0.029 | -0.014
15 | PCLAF (UniProt Q15004) | -0.175 | 0.027 | -0.19 | 0.052 | -0.022 | -0.07 | -0.03 | -0.097 | 0.022 | 0.079 | -0.015 | -0.1 | -0.027 | 0.105 | 0.065 | -0.081 | -0.112 | -0.069 | -0.019 | -0.095
16 | PHKA2 (UniProt P46019) | -0.247 | -0.076 | 0.051 | -0.108 | 0.022 | -0.083 | -0.052 | 0.071 | 0.053 | -0.013 | -0.107 | -0.037 | -0.239 | 0.119 | -0.07 | -0.157 | 0.033 | -0.051 | -0.055 | 0.082
